Reference: PubChem BioAssay (NCATS)
Inconclusive results are not listed. The source made the active and inactive calls. Calls follow the shape of the dose curve; as a rule, active = well fitted curve in the direction sought with a large enough effect; inconclusive = small, poorly fitted or top-dose-only effect, or another doubt; inactive = no such curve, though single readings can be large; an effect the other way counts as inactive or inconclusive. Where a SMILES comes first, the peptide text is derived from it. [ ]: non-standard residue; d: D form. ξ: configuration not given here. ξPhe(βξ-Me) = CC(c1ccccc1)C(N)C(=O)O; GABA = NCCCC(=O)O

Legend:
HaCat = experiment: Cytotoxic Profiling of Annotated Libraries Using Quantitative High-Throughput Screening (AID 1296008); conditions: Five cell lines viability, CellTiter-Glo ATP luminescence, 48-72 h; max response: stronger effect = lower value; also: nearly all actives have a fitted effect of over 60% in size
Outline: (§1)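 Cytotoxicity was measured as CellTiter-Glo ATP luminescence, read after 10 min at room temperature. Compound treatment of the cells lasted 48 or 72 hr at 37 degrees Celsius in a qHTS format.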

KB-3-1 = experiment: as above; conditions: Five cell lines viability, CellTiter-Glo ATP luminescence, 48-72 h; max response: stronger effect = lower value
Outline: as §1

NIH3T3 = experiment: as above; conditions: Five cell lines viability, CellTiter-Glo ATP luminescence, 48-72 h; max response: stronger effect = lower value
Outline: as §1

C33A = experiment: Primary qHTS to identify gynecologic anti-cancer compounds using libraries of approved drugs and bioactive compounds (AID 1345084); conditions: Gynecologic cancer cell panel viability, ATPlite luminescence, 48 h; series mostly up to 57.5 µM; also: nearly all actives have a fitted effect of over 55% in size
Outline: (§2)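 48 h compound exposure at 37 C, 5% CO2; five-point qHTS. ATPlite luminescence readout of cell ATP.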

CAOV3 = experiment: as above; conditions: Gynecologic cancer cell panel viability, ATPlite luminescence, 48 h; series mostly up to 57.5 µM
Outline: as §2

CASKI = experiment: as above; conditions: Gynecologic cancer cell panel viability, ATPlite luminescence, 48 h; series mostly up to 57.5 µM
Outline: as §2

Es-2 = experiment: as above; conditions: Gynecologic cancer cell panel viability, ATPlite luminescence, 48 h; series mostly up to 57.5 µM
Outline: as §2

HeLa = experiment: as above; conditions: Gynecologic cancer cell panel viability, ATPlite luminescence, 48 h; series mostly up to 57.5 µM
Outline: as §2

Hek293T = experiment: as above; conditions: Gynecologic cancer cell panel viability, ATPlite luminescence, 48 h, control line for the selectivity index; series mostly up to 57.5 µM
Outline: as §2

JEG-3 = experiment: as above; conditions: Gynecologic cancer cell panel viability, ATPlite luminescence, 48 h; series mostly up to 57.5 µM
Outline: as §2

OV90 = experiment: as above; conditions: Gynecologic cancer cell panel viability, ATPlite luminescence, 48 h; series mostly up to 57.5 µM
Outline: as §2
% is scaled to controls: 0 for no effect and ±100 for the full control effect.

CC(C)=CCC/C(C)=C/CCC1(C)Oc2c(c(O)cc3c2CN(C(CCC(=O)O)C(=O)O)C3=O)CC1O (centres undefined)
inactive: max response (HaCat) -10.3% | outcome (KB-3-1) | max response (NIH3T3) -11% | Potency (C33A) | Potency (CAOV3) | Potency (CASKI) | Potency (Es-2) | Potency (HeLa) | Potency (Hek293T) | Potency (JEG-3) | Potency (OV90)

CCCOC(c1cc2nccc(C(=O)O)c2[nH]1)c1ccccc1Cl (centres undefined)
inactive: max response (HaCat) -2.87% | outcome (KB-3-1) | max response (NIH3T3) 4.32% | Potency (C33A) | Potency (CAOV3) | Potency (CASKI) | Potency (Es-2) | Potency (HeLa) | Potency (Hek293T) | Potency (JEG-3) | Potency (OV90)

CC(=O)O[C@]1(C(C)=O)CC[C@H]2[C@@H]3C[C@H](C)C4=CC(=O)C=C[C@]4(C)[C@@]3(F)[C@@H](O)C[C@@]21C
inactive: max response (HaCat) 3.64% | outcome (KB-3-1) | max response (NIH3T3) 3.11% | Potency (C33A) | Potency (CAOV3) | Potency (CASKI) | Potency (Es-2) | Potency (HeLa) | Potency (Hek293T) | Potency (JEG-3) | Potency (OV90)

C[C@H]1CC[C@@H]2N(C1)C[C@@H]1[C@H]([C@@H](O)[C@H](O)[C@]3(O)[C@H]1C[C@@]14OC5(O)[C@@H](C[C@@H](O)[C@@H]31)[C@]4(C)CC[C@@H]5O)[C@]2(C)O
inactive: max response (HaCat) -17.6% | outcome (KB-3-1) | max response (NIH3T3) 0.156% | Potency (C33A) | Potency (CAOV3) | Potency (CASKI) | Potency (Es-2) | Potency (HeLa) | Potency (Hek293T) | Potency (JEG-3) | Potency (OV90)

COC(=O)C1=COC(O[C@@H]2O[C@H](CO)[C@@H](O)[C@H](O)[C@H]2O)[C@H]2[C@@H]1[C@H](OC(=O)CCc1ccc(O)cc1)C[C@]2(C)O (some centres undefined)
inactive: max response (HaCat) -1.18% | max response (KB-3-1) -2.46% | max response (NIH3T3) 2.76% | Potency (C33A) | Potency (CAOV3) | Potency (CASKI) | Potency (Es-2) | Potency (HeLa) | Potency (Hek293T) | Potency (JEG-3) | Potency (OV90)

C/C1=C\CC[C@]2(C)O[C@@H]2[C@H](O)[C@H](C(C)C)[C@H](OC(=O)/C=C/c2ccccc2)C1
inactive: max response (HaCat) -5.06% | max response (KB-3-1) -3.73% | max response (NIH3T3) 2.07% | Potency (C33A) | Potency (CAOV3) | Potency (CASKI) | Potency (Es-2) | Potency (HeLa) | Potency (Hek293T) | Potency (JEG-3) | Potency (OV90)

Fc1ccc2nc(CCC#Cc3ccccn3)cn2c1
inactive: max response (HaCat) -2.5% | max response (KB-3-1) -13.9% | max response (NIH3T3) -0.863% | Potency (C33A) | Potency (CAOV3) | Potency (CASKI) | Potency (Es-2) | Potency (HeLa) | Potency (Hek293T) | Potency (JEG-3) | Potency (OV90)

O=C(O)COCCN1CCN([C@H](c2ccccc2)c2ccc(Cl)cc2)CC1
inactive: max response (HaCat) -30.6% | max response (KB-3-1) 0.104% | max response (NIH3T3) 0.14% | Potency (C33A) | Potency (CAOV3) | Potency (CASKI) | Potency (Es-2) | Potency (HeLa) | Potency (Hek293T) | Potency (JEG-3) | Potency (OV90)

CC(O)CO[C@@H]1O[C@H](CO)[C@@H](O)[C@H](O)[C@H]1O (some centres undefined)
inactive: max response (HaCat) -15.1% | outcome (KB-3-1) | max response (NIH3T3) 0.151% | Potency (C33A) | Potency (CAOV3) | Potency (CASKI) | Potency (Es-2) | Potency (HeLa) | Potency (Hek293T) | Potency (JEG-3) | Potency (OV90)

CC(=O)CCC1=C(C)C(O[C@@H]2O[C@H](CO)[C@@H](O)[C@H](O)[C@H]2O)C(O)CC1(C)C (some centres undefined)
inactive: max response (HaCat) 1.46% | max response (KB-3-1) 1.06% | max response (NIH3T3) 3.13% | Potency (C33A) | Potency (CAOV3) | Potency (CASKI) | Potency (Es-2) | Potency (HeLa) | Potency (Hek293T) | Potency (JEG-3) | Potency (OV90)

CC1NC(=O)CCCNC(=O)C(Cc2c[nH]c3ccccc23)NC(=O)C(C)NC(=O)C(C(C)C)NC(=O)C(C(C)c2ccccc2)NC(=O)C(C(C)C)NC1=O (stereo not drawn) (cyclo([GABA]AV[ξPhe(βξ-Me)]VAW); configuration not given here)
inactive: max response (HaCat) -0.27% | max response (KB-3-1) -4.62% | max response (NIH3T3) -4.21% | Potency (C33A) | Potency (CAOV3) | Potency (CASKI) | Potency (Es-2) | Potency (HeLa) | Potency (Hek293T) | Potency (JEG-3) | Potency (OV90)

C=C(CO[C@@H]1O[C@H](CO[C@@H]2OC[C@](O)(CO)[C@H]2O)[C@@H](O)[C@H](O)[C@H]1O)C1Cc2cc(C(C)=O)ccc2O1 (some centres undefined)
inactive: max response (HaCat) -0.415% | max response (KB-3-1) 7.61% | max response (NIH3T3) 3.36% | Potency (C33A) | Potency (CAOV3) | Potency (CASKI) | Potency (Es-2) | Potency (HeLa) | Potency (Hek293T) | Potency (JEG-3) | Potency (OV90)

CC(C)C(C(=O)N(C)C(C)C(N)=O)N(C)C(=O)C1CCCN1C(=O)/C=C/C=C/C(O)C(C)O (centres undefined)
inactive: max response (HaCat) -10.3% | max response (KB-3-1) 7.9% | max response (NIH3T3) 2.29% | Potency (C33A) | Potency (CAOV3) | Potency (CASKI) | Potency (Es-2) | Potency (HeLa) | Potency (Hek293T) | Potency (JEG-3) | Potency (OV90)

CC1C(OC(=O)c2ccccc2)C(O)C2C(C(=O)O)=COC(OC3OC(CO)C(O)C(O)C3O)C12 (centres undefined)
inactive: max response (HaCat) -2.92% | outcome (KB-3-1) | max response (NIH3T3) 4.34% | Potency (C33A) | Potency (CAOV3) | Potency (CASKI) | Potency (Es-2) | Potency (HeLa) | Potency (Hek293T) | Potency (JEG-3) | Potency (OV90)
